Screening data (PubChem)
Compounds with a hit are over-represented: about 8.8% of the library has one in this group of screens.
HT1080NT lethal: kills 2HG-producing HT-1080-NT fibrosarcoma cells. HT-1080-NT fibrosarcoma viability, CellTiter-Glo ATP luminescence, 48 h. Potency, µM (titrated, usually from 46.1 µM), for the others: at the highest dose activity, negative = less viability, usual class: cytotoxic. 360,000 compounds, 1.6% hits. AID 686970;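 further: NT is the 2HG producing partner of a matched IDH1 knockdown line; potency means the concentration at half of the fitted maximal effect; 0% = DMSO-treated cells and -100% = media-only wells without cells; nearly all actives have a fitted effect of over 55% in size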
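Toxicity toward the 2HG-producing NT line was scored as %Activity, normalised to DMSO and no-cell wells, from CellTiter-Glo luminescence after 48 hours' treatment.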
HT1080 IDH1KD tx: HT-1080 IDH1 knockdown cell toxicity (counter line). HT-1080 IDH1 knockdown viability, ATP luminescence, 48 h. 360,000 compounds, 2% hits. Potency, µM (titrated, usually from 46.1 µM), inactives show at the highest dose activity, negative = toxicity, usual class: cytotoxic;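 further: potency means the concentration at half of the fitted maximal effect; 0% = DMSO wells and -100% = cell-free medium wells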
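In this qHTS, HT-1080 cells depleted of IDH1 are exposed for 48 h at 37 °C to compound titrations. Toxicity is scored from CellTiter-Glo luminescence, with DMSO as full viability and medium alone as none.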
KB-3-1 tox: KB-3-1 parental cell cytotoxicity; KB-3-1 viability, CellTiter-Glo ATP luminescence, 72 h; Potency, µM (series often up to 46.1 µM), actives largely listed as cytotoxic; 400,000 compounds, 1.4% hits; further: potency means the concentration at half of the fitted maximal effect; nearly all actives have a fitted effect of over 60% in size
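Cytotoxicity in the drug-sensitive parental line KB-3-1 was scored as loss of CellTiter-Glo luminescence following 72 h incubation with compound. Values come from curve fitting of normalized concentration-response data.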
IL-1B inflam inh: blocks inflammasome-driven IL-1 beta release; activity change, % at 57.5 µM; AID 743279; 360,000 compounds, 4.7% hits; THP-1 LPS/ATP IL-1B secretion, AlphaLISA, 16 h; active compounds read low; in the data active means activity change below about -50%; inconclusive means mostly about -30% to -49%
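THP-1 cells pretreated 1 hr with compounds (up to 57.5 uM final), then stimulated with LPS (250 ng/mL final) plus ATP (1.25 mM final); secreted IL-1B measured by AlphaLISA after 16 hr, decreased signal indicating inhibition.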
KB-V1 cytotox: kills drug-selected multidrug resistant KB-V1 cells; KB-V1 MDR cells viability, CellTiter-Glo, 72 h; Potency, µM (titrated, usually from 46.1 µM), most hits filed as cytotoxic; 400,000 compounds, 3.4% hits; AID 1347076; further: potency means the concentration at half of the fitted maximal effect; nearly all actives have a fitted effect of over 60% in size
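Drug-selected KB-V1 cells, grown in DMEM lacking phenol red with 10% FBS, receive compound titrations; after three days at 37 degrees C, surviving cell ATP is quantified by CellTiter-Glo luminescence and responses normalized and curve-fitted.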
* = called active by the depositor; i = inactive; ? = inconclusive; . = no result given; ! = a repeat was not active. Unless noted, the call rests on the fitted dose curve; in most records, active means well fitted curve in the direction sought with a large enough effect; inconclusive means small, poorly fitted or top-dose-only effect, or another doubt; inactive means no such curve, though single readings can be large; an effect the other way counts as inactive or inconclusive. Unless noted, on the % scale 0 is the no-effect control and ±100 the full control effect.

SMILES | HT1080NT lethal | HT1080 IDH1KD tx | KB-3-1 tox | IL-1B inflam inh | KB-V1 cytotox
COC(=O)[C@H](CC(C)C)NC(=O)NC1CCCCC1C (stereo partly drawn) | 2.8% | -2.3% | i | 26.0 | i
Cc1ccc(C(=O)c2oc3ccccc3c2NC(=O)c2cc(-c3ccccc3O)n[nH]2)cc1 | 16.4µM* | ? | i | -3.1 | i
COc1ccc(-c2nnc(SCC(=O)c3ccc([N+](=O)[O-])cc3)o2)cc1OC | . | . | i | . | i
COC(=O)c1ccc(SCC(=O)N2CCC(C)CC2)c([N+](=O)[O-])c1 | -2.7% | -4.5% | i | 20.4 | 14.6µM*
O=C(Nc1cccc(NC(=O)c2cccnc2)c1)c1ccccc1 | -0.1% | 4.9% | i | 2.8 | i
COc1ccccc1Cn1c(=S)[nH]c2ccc(Br)cc2c1=O | 4.2% | 5.4% | i | 40.5 | i
Cc1ccc(S(=O)(=O)N2CCOCC2)cc1C(=O)Nc1ccc(N2CCCCCC2)cc1 | -14.1% | ? | 3.66µM* | -52.9* | ?
CCCC(=O)N1CCN(c2ccc(NC(=S)NC(=O)c3cccc(C)c3)cc2)CC1 | -3.3% | -1.3% | ? | -64.8* | ?
CCOC(=O)Cn1cc(/C=C/[N+](=O)[O-])c2ccccc21 | ? | ? | i | -50.7* | ?
NC(=S)N/N=C1\CC(n2nnn(-c3cccc(Cl)c3)c2=S)C2COC1O2 (stereo not drawn) | -8.2% | -8.3% | i | 42.6 | i
Cc1ccc2[nH]c(C)c(/C=C/c3cc[n+](C)cc3)c2c1 | ? | ? | 2.06µM* | ? | i
CC1CCN(Cc2c(C(=O)N/N=C/c3cccc(C(F)(F)F)c3)nnn2-c2nonc2N)CC1 | -17.6% | ? | i | -5.2 | i
Cc1cccc(Nc2nc(-c3ccccc3)c(C(=O)Nc3cccnc3)s2)c1 | ? | ? | ? | -60.9* | ?
Cc1ccc(C(=O)N(CCCN(C)C)c2nc3ccc(Cl)cc3s2)cc1C | 23.1µM* | 23.1µM* | i | -106.7* | i
C[C@@H]1CN([C@H](C)CO)C(=O)CCCn2nncc2CO[C@@H]1CN(C)S(=O)(=O)c1ccc2ccccc2c1 | -13.1% | -6.6% | i | -8.9 | i
COc1cccc(-c2nn3c(-c4ccccn4)nnc3s2)c1 | 11.3% | 7.1% | i | . | i
O=C(/C=C/c1ccc(N2CCC(c3ccccc3)=N2)cc1)c1ccccc1 | 9.1% | -9.3% | i | -94.2* | i
COc1cc(/C=C/c2ccc3ccccc3n2)cc(OC)c1OC | . | . | 2.59µM* | . | ?
C=CCn1c(SCC(=O)Nc2cccc(S(N)(=O)=O)c2)nc2sc(C)c(C)c2c1=O | -8.1% | ? | i | -61.3* | 23.1µM*
O=C(O)CCNC(=O)/C(=C/C=C/c1ccccc1)NC(=O)c1ccccc1 | 0.7% | -1.0% | i | 10.4 | i
CCN(CC)S(=O)(=O)c1ccc(N2CCN(S(=O)(=O)c3ccccc3)CC2)nc1 | -24.5% | ? | i | 0.0 | i
CCCC(=O)Nc1nc(C)c(-c2csc(Nc3ccc(Cl)cc3)n2)s1 | -21.2% | -20.9% | ? | -21.4 | i
O=c1cc(-c2ccc(F)cc2)nc(SCc2nc(-c3ccc(Cl)cc3)no2)[nH]1 | . | . | i | . | i
CCCC(=O)Nc1ccc(Cl)c(NC(=O)c2cccc(OC)c2)c1 | -3.1% | -10.5% | ? | 0.0 | i
Cn1c(=O)n(C)c2cc(NS(=O)(=O)c3ccc(Br)cc3)c(NCc3ccccc3)cc21 | . | . | i | . | ?
SMILES | HT1080NT lethal | HT1080 IDH1KD tx | KB-3-1 tox | IL-1B inflam inh | KB-V1 cytotox
Cc1ccc(-c2csc3ncnc(N4CCN(C)CC4)c23)cc1C | -4.5% | -5.3% | i | -14.8 | i
O=c1c2sc3nc(N4CCOCC4)c4c(c3c2ncn1CCc1ccccc1)CCCC4 | -1.1% | 7.6% | i | -6.7 | 2.31µM*
Cc1ccc(S(=O)(=O)N2CCN(c3nc(-c4cccnc4)nc4ccccc34)CC2)cc1 | 19.3% | 1.1% | . | . | .
C[C@@H]1[C@H](c2ccccc2)OCCS(=O)(=O)N1Cc1ccc(Cl)cc1 | . | . | 16.4µM* | . | 11.6µM*
O=C(Nc1cccc(S(=O)(=O)C(F)F)c1)c1ccc(S(=O)(=O)N2CCCC2)cc1 | ? | -19.9% | i | -88.2* | i
CSCCC(=O)N1CCC(n2nccc2NC(=O)CCCc2ccccc2)CC1 | -0.6% | -10.4% | i | -0.5 | i
CN(C)c1ccc(C=NC2CCc3ccccc32)cc1 (stereo not drawn) | . | . | i | . | i
Cc1cc(NC(=O)COC(=O)c2ccc(S(=O)(=O)N3CCCC3)cc2)no1 | 4.9% | 6.3% | i | 3.9 | i
CCOc1ccc2[nH]c(=O)c(CN(Cc3ccccc3OC)C(=O)c3ccccc3)cc2c1 | -7.1% | ? | 5.17µM* | -10.5 | 4.61µM*
Cc1ccc(S(=O)(=O)N[C@H](C(=O)NCC2CCC(C(=O)O)CC2)C(C)C)cc1 (stereo partly drawn) | -7.5% | 12.7% | i | 4.7 | i
c1ccc(-c2nnc3sc(CN4CCc5ccccc54)cn23)cc1 | . | . | 20.6µM* | -1.0 | ?
N#C/C(=C\c1ccncc1)c1ccccn1 | ? | ? | ? | -100.0* | ?
CCN(CC)C(=O)CSc1nnc(-n2nc(C)cc2C)c2ccccc12 | 0.4% | 3.2% | i | 0.0 | 13µM*
Cc1onc(-c2ccccc2Cl)c1C(=O)N/N=C(\N)COc1ccc(Cl)cc1 | -5.4% | ? | ? | -12.5 | 14.6µM*
COCCCNCCCCOc1ccc(OCc2ccccc2)cc1 | ? | ? | i | -17.7 | i
C=C(c1ccc2nc(NC(=O)OC)[nH]c2c1)c1cccs1 | 1.03µM* | 0.731µM* | ? | 45.9 | 0.651µM*
COc1ccccc1NC(=O)Cn1c(CCC(=O)O)ccc1-c1ccccc1 | 25.7% | -0.2% | i | 1.1 | ?
Cc1cc(C)cc(NS(=O)(=O)c2ccc3[nH]cc(C(=O)N4CCc5ccccc54)c(=O)c3c2)c1 | 23.1µM* | 23.1µM* | i | 0.0 | i
Cc1cccc(N(C)C(=O)CSc2nc3ncccc3o2)c1 | . | . | i | . | i
S=c1[nH]nc(C2CC2c2ccc(Cl)cc2)n1-c1ccc(Cl)cc1 (stereo not drawn) | -6.7% | -11.0% | i | -102.2* | i
NC(=O)c1ccsc1NC(=O)CSc1nnc(NC2CC2)s1 | 0.0% | -8.7% | . | -8.6 | .
CCCOc1ccc(-c2cccc(NS(=O)(=O)c3cccs3)c2)nn1 | . | . | i | . | i
Cc1cc(C)c2nc(N(CCCN(C)C)C(=O)c3ccc(S(=O)(=O)N4CC(C)OC(C)C4)cc3)sc2c1 (stereo not drawn) | -15.3% | -29.2% | i | -95.8* | i
CC1CCN(S(=O)(=O)c2cccc(C(=O)Nc3ccccc3)c2)CC1 | -10.6% | -14.6% | ? | -54.2* | ?
COc1cc(-c2nn3c(C4CCCCC4)nnc3s2)cc(OC)c1OC | -6.3% | 1.3% | i | -50.8* | ?
CC(NCC(O)COc1ccc(Br)cc1)c1ccccc1 (stereo not drawn) | ? | ? | i | ? | i
